SW480 rerep – A quantitative high throughput screen for small molecules that induce DNA re-replication in SW480 colon adenocarcinoma cells; Potency, µM (series often up to 46.1 µM), usual class: activators; 1.8% of 340,000 active; SW480 DNA re-replication, Hoechst DNA content imaging, 48 h; AID 624297, 2012; also: nearly all actives have a fitted effect of over 55% in size
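Cells (250 per well) received 23 nL compound or DMSO by pin tool and were kept 48 hr at 37 C, 5% CO2. Nuclei were then stained with Hoechst for 40 min and scanned for DNA content.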
MCF10A rereplic – A quantitative high throughput screen for small molecules that induce DNA re-replication in MCF 10a normal breast cells. MCF 10A DNA re-replication, Hoechst nuclear intensity, 48 h. Potency, µM (titrated, usually from 46.1 µM), actives largely listed as activators. 2.9% of 350,000 active; also: nearly all actives have a fitted effect of over 50% in size
HT1080-NT tox – qHTS for induction of synthetic lethality in tumor cells producing 2HG: qHTS for the HT-1080-NT fibrosarcoma cell line; HT-1080-NT fibrosarcoma viability, CellTiter-Glo ATP luminescence, 48 h; Potency, µM (series often up to 46.1 µM), most hits filed as cytotoxic; 1.6% of 360,000 active; AID 686970, 2013;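 also: NT is the 2HG producing partner of a matched IDH1 knockdown line; nearly all actives have a fitted effect of over 55% in size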
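Toxicity toward the 2HG-producing NT line was scored as %Activity, normalised to DMSO and no-cell wells, from CellTiter-Glo luminescence after 48 hours' treatment.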
KB-3-1 tox – qHTS assay for MDR1-selective chemotherapeutics: Primary screen using the parental adenocarcinoma cell KB-3-1. KB-3-1 viability, CellTiter-Glo ATP luminescence, 72 h. Potency, µM (series often up to 46.1 µM), usual class: cytotoxic. 1.4% of 400,000 active; also: nearly all actives have a fitted effect of over 60% in size
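Cytotoxicity measured as CellTiter-Glo luminescence after 72 h at 37 C. Compound titrations were pinned onto drug-naive KB-3-1 parental adenocarcinoma cells grown in DMEM with 10% FBS, and normalized data fitted to concentration-response curves.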
HT1080 IDH1KD tx – qHTS for induction of synthetic lethality in tumor cells producing 2HG: qHTS for the HT-1080-IDH1KD cell line | HT-1080 IDH1 knockdown viability, ATP luminescence, 48 h | Potency, µM (titrated, usually from 46.1 µM), most hits filed as cytotoxic | 2% of 360,000 active | AID 686971, 2013
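CellTiter-Glo luminescence after 48 h compound exposure at 37 degrees C of IDH1-knockdown HT-1080 cells in 5% FBS RPMI. %Activity scaled between DMSO wells and cell-free media wells, with curves fitted and assigned curve classes.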
KB-V1 cytotox – qHTS assay for MDR1-selective chemotherapeutics: Primary screen using the drug-selected MDR subline cells KB-V1. 3.4% of 400,000 active. Potency, µM (series often up to 46.1 µM), actives largely listed as cytotoxic. KB-V1 MDR cells viability, CellTiter-Glo, 72 h; also: nearly all actives have a fitted effect of over 60% in size
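KB-V1, DMEM (no phenol red) + 10% FBS; cpd pin-transferred, titration series; 72 h, 37 degrees C; CellTiter-Glo, luminescence. Data normalized, curve-fit.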
Hits are given with their value; 0 = inactive; ? = inconclusive; - = not tested or not shown; [ ] = remark or other dose. Hits are enriched below; roughly 8% of the tested compounds scored in any of these assays. Calls follow the shape of the dose curve; as a rule, active = well fitted curve in the direction sought with a large enough effect; inconclusive = small, poorly fitted or top-dose-only effect, or another doubt; inactive = no such curve, though single readings can be large; an effect the other way counts as inactive or inconclusive.

SMILES	SW480 rerep	MCF10A rereplic	HT1080-NT tox	KB-3-1 tox	HT1080 IDH1KD tx	KB-V1 cytotox
CCOc1cc(CN2CCC(CO)(Cc3cccc(C(F)(F)F)c3)CC2)ccc1OC	0[1.84 µM]	0	20.6µM	25.9µM	20.6µM	0
COc1cc(/C=C2\CCC(C3CCCC3)C2=O)cc(OC)c1OC (stereo not given)	0	0	0	0	0	0
CCOc1ccccc1NC(=O)COc1cccc2c(=O)n(CCOC)ccc12	-	-	-	0	-	?
Cc1cccc(NC(=O)CSc2cc(C)c(C#N)c3nc4ccccc4n23)c1	2.91µM	0	?	0	0	0
CN(Cc1ccccc1)CC(O)COc1ccc(CNCc2cccnc2)cc1 (stereo not given)	0	?	0	0	?	0
Cc1nc2c3ccccc3nc(SCC(=O)c3ccc(Cl)cc3)n2n1	0	?	0	0	0	10µM
COc1ccc(CN2CCN(c3ccccn3)CC2)cc1OCc1ccccc1	0	?	0	0	?	9.2µM
N#CC1=C(N)OC2=C(C(=O)CCC2)C1c1cc2c(cc1Cl)OCO2 (stereo not given)	0	0	0	0	0	?
COc1cccc2c1OC1(CCN(C(C)C)CC1)N1N=C(c3cccnc3)CC21 (stereo not given)	0	0	0	0	0	0
Cc1cncn1CCc1nc2c3ccccc3nc(SCC(=O)Nc3ccccc3F)n2n1	-	-	-	0	-	0
Brc1cccc[n+]1CCCC[n+]1ccccc1Br	-	-	-	0	-	0
Cc1ccc(Cn2c(=S)[nH]c3ccc(N4CCOCC4)cc3c2=O)o1	23µM	?	0	?	0	?
CC(C)CC(=O)NC(c1ccccc1Cl)c1c(O)ccc2ccccc12 (stereo not given)	?	?	0	?	?	21µM
Cc1ccc(Cn2ccc(NC(=O)c3cc(-c4cccc(Cl)c4)on3)n2)cc1	0	?	0	0	0	15µM
COc1ccc(NC(=O)CSc2n[nH]c(-c3ccccn3)n2)cc1	?	?	0	?	?	0
COc1cc(CNCCO)cc(Br)c1OCc1ccccc1Cl	?	?	0	?	0	?
CN1CCN(c2nn3c(=O)c4ccccc4nc3s2)CC1	-	-	-	0	-	0
Cc1c(C(=O)NCc2cccc([N+](=O)[O-])c2)sc(=O)n1Cc1cccc(F)c1	-	-	0	0	0	?
CS(=O)(=O)N(CC(=O)Nc1ccc2c(c1)OCO2)c1ccc(Cl)cc1	0	0	0	0	0	23µM
O=C(Nc1ccc(N2CCOCC2)nc1)c1ccc(C(F)(F)F)cc1	0	0	0	?	0	8.2µM
COc1cccc(C(=O)Nc2cccc3c2ccc2cccn23)c1	16.4µM	?	0	0	0	0
CC(NC(=O)c1ccc(F)cc1)c1nc2ccccc2[nH]1 (stereo not given)	-	-	-	0	-	0
CCC(C)NC(=O)CCSc1nc(-c2ccc(OC)cc2)cc(C(F)(F)F)n1 (stereo not given)	-	-	-	0	-	?
O=C(CCS(=O)(=O)c1cc2c3c(c1)CCN3C(=O)CC2)Nc1cccc(Br)c1	-	-	-	0	-	0
Cc1cccc(NC(=O)c2ccc(COc3ccc4ccccc4c3)o2)n1	0	?	0	0	0	0
SMILES	SW480 rerep	MCF10A rereplic	HT1080-NT tox	KB-3-1 tox	HT1080 IDH1KD tx	KB-V1 cytotox
Cc1ccc2c(c1)N(C)/C(=C/c1cccc[n+]1C)S2	?	?	21µM	0.92µM	10µM	0
CC(=O)N1c2ccc(S(=O)(=O)NCCc3cccc(C)c3)cc2CC1C (stereo not given)	-	-	-	0	-	0
CCCCc1nc2n[nH]c(N)c2c2c1CCC2	0	0	0	?	0	0.651µM
CCCNS(=O)(=O)c1cccc(C(=O)OCc2cc(=O)oc3cc(OC)ccc23)c1	?	7.3µM	?	0	?	0
CC(=O)Nc1cccc(-c2ccnc3c2CC(C(=O)NCCC(F)(F)F)O3)c1 (stereo not given)	-	-	?	?	21µM	0
O=c1cc(N=Nc2ccc(Cl)cc2)[nH]c(=O)[nH]1	5.2µM	3.7µM	0	?	0	0
Cc1cccc(NC(=O)c2sc3nc(-c4ccccc4)cn3c2C)n1	0	0	0	0	0	21µM
COC(=O)Cn1c(O)c(N=NC(=O)CNC(=O)COc2cccc(C)c2)c2ccccc21	0	0	0	0	0	0
COc1cccc(S(=O)(=O)NCc2ccc(C(=O)Nc3ccc(Cl)cc3)cc2)c1	0	0	0	0	0	?
C=CCNC(=O)/C(=C/c1cn(-c2ccccc2)nc1-c1cccc([N+](=O)[O-])c1)NC(=O)c1ccccc1	?	0	0	0	0	16.4µM
S=C(NCc1cccs1)Nc1cc(Cl)cc(Cl)c1	?	23.1µM	?	?	?	?
Cc1ccc2c(c1)C=CC(C)(C)S2(=O)=O	0	0	0	0	0	0
Cc1sc2nc3c(SC(C)C(=O)O)cc(C(=O)c4ccccc4O)cn3c(=O)c2c1C (stereo not given)	0	16µM	0	0	0	0
COc1cccc(NC(=S)NC(=O)/C=C/c2ccc(F)cc2)c1	?	0	0	0	0	0
Cc1ccccc1OCC(=O)Nc1cc(C)c(O)c(-c2nc3ccccc3o2)c1	-	-	-	0	-	0
Cc1ccc(C)c(NS(=O)(=O)c2ccc(-c3cnc(C4CC4)o3)cc2)c1	?	?	0.1µM	?	0.16µM	0.33µM
COc1ccc(OC)c(NC(=O)CN2CCC(C(=O)c3ccc(C)cc3)CC2)c1	0	18.4µM	0	?	?	8.2µM
O=C1CCCc2c1[nH]c1ccc(CN3CCCCC3)cc21	0	0	?	0	10µM	?
O=Nc1c(O)n(Cc2cccc(Cl)c2)c2ccccc12	0	?	15µM	0	18µM	0
CCCCSc1nc2c([nH]1)c(=S)n(C)c(=O)n2C	?	?	0	7.3µM	0	1.5µM

High-throughput results deposited in PubChem BioAssay by National Center for Advancing Translational Sciences (NCATS).
